PubChem BioAssay (NCI)
Compounds without any hit were thinned out: in the full panel of roughly 83,000, 20% have a hit.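 Percent growth is the endpoint: 0 to 100 indicates growth inhibition (40 means 60% inhibition), 0 means no net growth, and negative values indicate cell death.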 Values without a mark were called inactive. Active and inactive are the calls of the source. The calls were made as follows: active = growth percent below 10; inactive = the rest.

Legend:
Test in all cases: NCI-60 one-dose screen, 48 h (100 = growth as untreated, 0 = no growth, -100 = all killed)
Settings in all cases: 10 µM unless noted
[1] = tested on: NCI-H23 lung
[2] = tested on: NCI-H226 lung
[3] = tested on: NCI-H322M lung
[4] = tested on: HOP-62 NSCLC
[5] = tested on: NCI-H460 lung
[6] = tested on: HOP-92 NSCLC
[7] = tested on: NCI-H522 lung
[8] = tested on: A549/ATCC NSCLC
[9] = tested on: 786-0 renal
[10] = tested on: COLO 205 colon

N#CC1=C(NC=O)Oc2c(ccc3ccccc23)C1c1ccccc1 (stereo not given) showed a growth [1] of 38.5%, a growth [2] of 62.6% and a growth [3] of 75.4%. The growth [4] was 21.1%, the growth [5] was 19.9% and the growth [6] was 42.6%. The growth [7] was -2.8% (active), the growth [8] was 36.3% and the growth [9] was 22%. The growth [10] was 96.4%.
In the case of Cc1cc(Cl)ccc1Nc1nc(C(F)(F)F)ccc1C(=O)N/N=C/c1ccc(N(C)C)cc1, the growth [1] is reported as 30.5%, the growth [2] is reported as 51.1% and the growth [3] is reported as 25.7%. The growth [4] was 24%, the growth [5] was 20.3% and the growth [6] was 18.7%. For the same molecule, the growth [7] was 7.24% (active), the growth [8] was 18.2% and the growth [9] was 16.8%. It also gave a growth [10] of 14.9%.
Work on O=c1c2c3c(sc2n2c(-c4cn(-c5ccccc5)nc4-c4ccc(Cl)cc4)nnc2n1Cc1ccccc1)CCCC3 yielded a growth [1] of 94.3%, a growth [2] of 107% and a growth [3] of 102%. It also gave a growth [4] of 94.6%, a growth [5] of 106% and a growth [6] of 81.8%. The growth [7] was 77.5%, the growth [8] was 105% and the growth [9] was 99.6%. It also gave a growth [10] of 111%.
With N#C/C(=C\c1ccc2c(c1)OCO2)n1nnc2cc(F)c(F)cc21 the growth [1] was 67.5%, the growth [2] was 69.5% and the growth [3] was 86.2%. For the same molecule, the growth [4] was 69.4%, the growth [5] was 77.5% and the growth [6] was 46.5%. It also gave a growth [7] of 18.3%, a growth [8] of 79% and a growth [9] of 89.2%. It also gave a growth [10] of 87.4%.
N#Cc1c(-c2ccccn2)[nH]c(=S)[nH]c1=O was tested, and the growth [1] was 106%, the growth [2] was 103% and the growth [3] was 97%. The growth [4] was 99.9%, the growth [5] was 108% and the growth [6] was 93.6%. For the same molecule, the growth [7] was 88.9%, the growth [8] was 98% and the growth [9] was 92.2%. The growth [10] was 110%.
With COc1ccc2c(c1)[nH]c(=O)c1c3cccnc3cn21 the growth [1] was 36.6%, the growth [2] was 66.3% and the growth [3] was 85.8%. For the same molecule, the growth [4] was 38.4%, the growth [5] was 1.71% (active) and the growth [6] was 73.5%. For the same molecule, the growth [7] was 12%, the growth [8] was 13% and the growth [9] was 25.7%. For the same molecule, the growth [10] was -45.4% (active).
CCN1CCN(c2nc(C)cc(NCc3cc(Nc4ccnc5cc(Cl)ccc45)ccc3F)n2)CC1 gave a growth [1] of 46.5%, a growth [2] of 69.1% and a growth [3] of 50.5%. The growth [4] was 12%, the growth [5] was -12.6% (active) and the growth [6] was 36%. The growth [7] was -14.8% (active), the growth [8] was 28% and the growth [9] was -51.2% (active). The growth [10] was -56.4% (active).
In the case of COC(=O)[C@]12CC[C@@H](C)[C@H](C)[C@@H]1C1=CC[C@@H]3[C@@]4(C)C(C=O)=C[C@@](C)(COC(C)=O)C4=CC[C@@]3(C)[C@]1(C)CC2, the growth [1] is reported as 7.56% (active), the growth [2] is reported as 11.2% and the growth [3] is reported as 24.8%. For the same molecule, the growth [4] was -7.82% (active), the growth [5] was -29.1% (active) and the growth [6] was -9.34% (active). The growth [7] was -30.5% (active), the growth [8] was 5.26% (active) and the growth [9] was -33.7% (active). The growth [10] was -66.5% (active).
With CC1OC(O[C@H]2/C=C/C=C/C=C/C=C/C=C/C=C/C=C/[C@H](C)[C@@H](O)[C@@H](C)[C@H](C)OC(=O)CC(O)CC(O)CCC(O)C(O)CC(O)C[C@]3(O)C[C@H](O)C(C(=O)O)C(C2)O3)C(O)[C@H](N)C1O (stereo not given in full) the growth [1] was -29.7% (active), the growth [2] was -9.69% (active) and the growth [3] was 20%. For the same molecule, the growth [4] was -82.5% (active), the growth [5] was -55.5% (active) and the growth [6] was 18.6%. The growth [7] was 16.2%, the growth [8] was -89.9% (active) and the growth [9] was -80% (active). For the same molecule, the growth [10] was 38.5%.
For c1cc2ccc3cc2cc1CNCCOCCNCc1ccc2ccc(cc2c1)CNCCOCCNC3, the growth [1] was -52.6% (active), the growth [2] was -29.4% (active) and the growth [3] was -10.7% (active). For the same molecule, the growth [4] was -10.2% (active), the growth [5] was -9.48% (active) and the growth [6] was -31.5% (active). The growth [7] was -61.6% (active), the growth [8] was 0.178% (active) and the growth [9] was 43.5%. For the same molecule, the growth [10] was -53.2% (active).
COC(=O)[C@]12CC[C@@H](C)[C@H](C)[C@@H]1C1=CC[C@@H]3[C@@]4(C)C(C=O)=C[C@@](C)(COC(=O)c5ccco5)[C@@H]4C(=O)C[C@@]3(C)[C@]1(C)CC2 showed a growth [1] of 26.3%, a growth [2] of 22.5% and a growth [3] of 69.6%. For the same molecule, the growth [4] was 31.6%, the growth [5] was 18.1% and the growth [6] was 31.8%. It also gave a growth [7] of 10.7%, a growth [8] of 10.1% and a growth [9] of 43.4%. For the same molecule, the growth [10] was -59.5% (active).
With COc1cc(C2NC(=O)c3ccccc3N2)ccc1OCCCCCOc1c(OC)cc(C2=NOC(c3cc(OC)c(OC)c(OC)c3)C2)cc1OC (stereo not given) the growth [1] was 59.5%, the growth [2] was 71.5% and the growth [3] was 103%. It also gave a growth [4] of 95.1%, a growth [5] of 63.4% and a growth [6] of 38.3%. It also gave a growth [7] of 56.3%, a growth [8] of 67.5% and a growth [9] of 95%. For the same molecule, the growth [10] was 108%.
O=[N+]([O-])c1ccc(N2c3ccncc3Sc3ccncc32)cc1 was tested, and the growth [1] was 102%, the growth [2] was 105% and the growth [3] was 105%. The growth [4] was 104%, the growth [5] was 122% and the growth [6] was 80.2%. It also gave a growth [7] of 87.8%, a growth [8] of 110% and a growth [9] of 107%. For the same molecule, the growth [10] was 111%.
Cc1cccc(NC(=O)CSc2nc3ccccc3[nH]2)c1 gave a growth [1] of 94.6%, a growth [2] of 92% and a growth [3] of 97%. The growth [4] was 88.7%, the growth [5] was 105% and the growth [6] was 88.4%. It also gave a growth [7] of 90.9%, a growth [8] of 101% and a growth [9] of 103%. It also gave a growth [10] of 110%.
N#C/C(=C/C=C/c1cccc(Cl)c1)S(=O)c1ccccc1 (stereo not given) was tested, and the growth [1] was -43.6% (active), the growth [2] was -33% (active) and the growth [3] was -44.9% (active). For the same molecule, the growth [4] was -17.4% (active), the growth [5] was -22.1% (active) and the growth [6] was -60.9% (active). For the same molecule, the growth [7] was -89.2% (active), the growth [8] was 1.83% (active) and the growth [9] was -88.7% (active). The growth [10] was -63.1% (active).
Work on COc1ccc(-c2csc(C3=C(O)CN(CCCN4CCCC4=O)C3=N)n2)cc1OC yielded a growth [1] of 94.5%, a growth [2] of 97.2% and a growth [3] of 109%. The growth [4] was 90.2%, the growth [5] was 113% and the growth [6] was 62.8%. For the same molecule, the growth [7] was 119%, the growth [8] was 91.6% and the growth [9] was 99.3%. It also gave a growth [10] of 106%.
For N=C(N)c1ccc(-c2ccc(-c3cncc4ccccc34)s2)s1, the growth [1] was -53.2% (active), the growth [2] was -50.6% (active) and the growth [3] was -90.9% (active). For the same molecule, the growth [4] was -84.8% (active), the growth [5] was -78.6% (active) and the growth [6] was -82.6% (active). The growth [7] was -69.6% (active), the growth [8] was -85.8% (active) and the growth [9] was -84.6% (active). The growth [10] was -78.1% (active).
For OC(c1cccc(-n2ccc(C(F)(F)F)n2)c1)c1cnccc1NC1CCCCCC1 (stereo not given), the growth [1] was 53.1%, the growth [2] was 67.3% and the growth [3] was 6.47% (active). The growth [4] was 73.7%, the growth [5] was -64.6% (active) and the growth [6] was -5.13% (active). It also gave a growth [7] of 43.9%, a growth [8] of 50.2% and a growth [9] of 28.9%. The growth [10] was -47.2% (active).
In the case of Cc1ccc(C(=NN=C(N)N)c2ccc(C)cc2)cc1, the growth [1] is reported as -14.5% (active), the growth [2] is reported as 12.3% and the growth [3] is reported as 30.5%. The growth [4] was 13.1%, the growth [5] was 2.86% (active) and the growth [6] was -0.938% (active). The growth [7] was -13.8% (active), the growth [8] was 11.1% and the growth [9] was -25% (active). The growth [10] was -83.2% (active).
Work on CC(C)C(NC(=O)C1(NC(=O)OCc2ccccc2)CCCC1)C(=O)O (stereo not given) yielded a growth [1] of 99.6%, a growth [2] of 104% and a growth [3] of 106%. It also gave a growth [4] of 119%, a growth [5] of 100% and a growth [6] of 92%. The growth [7] was 88.9%, the growth [8] was 106% and the growth [9] was 104%. For the same molecule, the growth [10] was 107%.
Molecule COc1ccc(Nc2nnc(SCc3ccccc3F)s2)cc1 has a growth [1] of 95.7%, a growth [2] of 87.2% and a growth [3] of 116%. For the same molecule, the growth [4] was 103%, the growth [5] was 111% and the growth [6] was 88.6%. It also gave a growth [7] of 75.4%, a growth [8] of 102% and a growth [9] of 101%. The growth [10] was 114%.
CCCCCCCCCCN(CCCCCCCCCC)CC(=O)c1ccc2cc(Br)c3ccccc3c2c1 showed a growth [1] of 47.4%, a growth [2] of 99.4% and a growth [3] of 65.7%. The growth [4] was 96.4%, the growth [5] was -65.9% (active) and the growth [6] was -77% (active). It also gave a growth [7] of 63.4%, a growth [8] of 82.3% and a growth [9] of 54.1%. The growth [10] was 104%.
COc1ccc2occ(C3=C(c4c[nH]c5ccccc45)C(=O)N(O)C3=O)c2c1 gave a growth [1] of 86.3%, a growth [2] of 78.7% and a growth [3] of 93.7%. It also gave a growth [4] of 86.3%, a growth [5] of 95.4% and a growth [6] of 87.8%. For the same molecule, the growth [7] was 58.1%, the growth [8] was 93.6% and the growth [9] was 91.3%. The growth [10] was 98.5%.
In the case of N#CCN1C(=O)C2C3=C(CCCC3)SC2N=C1CN1CCCC1 (stereo not given), the growth [1] is reported as 97.9%, the growth [2] is reported as 87.5% and the growth [3] is reported as 91.2%. The growth [4] was 89.6%, the growth [5] was 117% and the growth [6] was -1.97% (active). The growth [7] was 92.5%, the growth [8] was 93.1% and the growth [9] was 92%. For the same molecule, the growth [10] was 122%.
CNC(=O)NCC1OC(n2cnc3c(NC(=O)Nc4ccccc4)ncnc32)C(O[Si](C)(C)C(C)(C)C)C1CC(=O)N(C)OC (stereo not given) was tested, and the growth [1] was 48.2%, the growth [2] was 40.6% and the growth [3] was 78.8%. For the same molecule, the growth [4] was 60.3%, the growth [5] was 18.1% and the growth [6] was -34.3% (active). The growth [7] was 65.9%, the growth [8] was 2.06% (active) and the growth [9] was 47.4%. The growth [10] was -100% (active).
Cc1ccc(NCCN(C)C)c2c(=O)c3ccccc3sc12 gave a growth [1] of 40.5%, a growth [2] of 32.3% and a growth [3] of 53.5%. For the same molecule, the growth [4] was 36.2%, the growth [5] was -14.5% (active) and the growth [6] was 30.4%. The growth [7] was 16.8%, the growth [8] was 7.25% (active) and the growth [9] was 24.2%. The growth [10] was -53.5% (active).
